Assay outcomes: PubChem BioAssay, National Center for Advancing Translational Sciences (NCATS)
Sampled rows, rich in hits. Any-hit rate of the full collection: about 8%.
KB-3-1 tox: kills parental KB-3-1 adenocarcinoma cells | KB-3-1 viability, CellTiter-Glo ATP luminescence, 72 h | Potency, µM (doses to about 46.1 µM), usual class: cytotoxic | hit rate 1.4% among 400,000; also: % is scaled to controls: 0 for no effect and ±100 for the full control effect; nearly all actives have a fitted effect of over 60% in size
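Viability of parental KB-3-1 cells, measured by CellTiter-Glo luminescence, followed a 72 h incubation at 37 °C with pinned compounds in phenol-red-free DMEM containing 10% FBS.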
KB-V1 cytotox: kills drug-selected multidrug resistant KB-V1 cells; Potency, µM (series often up to 46.1 µM), usual class: cytotoxic; KB-V1 MDR cells viability, CellTiter-Glo, 72 h; hit rate 3.4% among 400,000; also: % is scaled to controls: 0 for no effect and ±100 for the full control effect; nearly all actives have a fitted effect of over 60% in size
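In this primary screen, KB-V1 cells overexpressing P-gp are incubated with library compounds (lowest to highest concentration) for 72 h at 37 degrees C before a luminescent ATP viability read.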
HT1080 IDH1KD tx: kills HT-1080 cells with IDH1 knockdown; HT-1080 IDH1 knockdown viability, ATP luminescence, 48 h; Potency, µM (highest dose often 46.1 µM), for the others: at the top dose activity, negative = toxicity, usual class: cytotoxic; hit rate 2% among 360,000; AID 686971;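 also: 0% = DMSO wells and -100% = cell-free medium wells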
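In this qHTS, HT-1080 cells depleted of IDH1 are exposed for 48 h at 37 °C to compound titrations. Toxicity is scored from CellTiter-Glo luminescence, with DMSO as full viability and medium alone as none.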
SW480 rerep: induces DNA re-replication in SW480 colon adenocarcinoma cells; SW480 DNA re-replication, Hoechst DNA content imaging, 48 h; Potency, µM (titrated, usually from 46.1 µM), inactives show top-dose re-replication activation, usual class: activators; hit rate 1.8% among 340,000; AID 624297; also: % of control where 0% means no effect; nearly all actives have a fitted effect of over 55% in size
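250 cells/well; 23 nL cpd via pin tool; 48 hr, 37 C, 5% CO2; Hoechst 40 min; imager read of total nuclear intensity, ex 405/em 500-530 nm.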
HT1080NT lethal: kills 2HG-producing HT-1080-NT fibrosarcoma cells | HT-1080-NT fibrosarcoma viability, CellTiter-Glo ATP luminescence, 48 h | Potency, µM (top dose mostly 46.1 µM), for inactives: top-dose activity, negative = less viability, usual class: cytotoxic | hit rate 1.6% among 360,000 | AID 686970;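 also: NT is the 2HG producing partner of a matched IDH1 knockdown line; 0% = DMSO-treated cells and -100% = media-only wells without cells; nearly all actives have a fitted effect of over 55% in size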
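A 48-hour cytotoxicity screen used HT-1080-NT cells plated 2 hours before compound delivery. ATP-based CellTiter-Glo luminescence measured viability, normalized to DMSO and no-cell controls.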
MCF10A rereplic: inducers of DNA re-replication in MCF 10A breast cells. MCF 10A DNA re-replication, Hoechst nuclear intensity, 48 h. Potency, µM (top dose mostly 46.1 µM), for the others: at the top dose activity, positive = re-replication, most hits filed as activators. hit rate 2.9% among 350,000. AID 624296; also: % of control where 0% means no effect; nearly all actives have a fitted effect of over 50% in size
* = called active by the depositor; i = inactive; ? = inconclusive; . = not tested or not shown; [ ] = dose if it differs, or a comment. Calls follow the shape of the dose curve; as a rule, active = well fitted curve in the direction sought with a large enough effect; inconclusive = small, poorly fitted or top-dose-only effect, or another doubt; inactive = no such curve, though single readings can be large; an effect the other way counts as inactive or inconclusive. Potency is read from the fitted curve at half-maximal effect.

SMILES	KB-3-1 tox	KB-V1 cytotox	HT1080 IDH1KD tx	SW480 rerep	HT1080NT lethal	MCF10A rereplic
CCCCNC(=O)CCn1c(=O)c2cccn2c2ccc(F)cc21	i	i	14%	-1%	17%	?
CCN(CC)S(=O)(=O)c1ccc(N2CCOCC2)c(NC(=O)c2cccc3c(=O)c(C)c(-c4ccccc4)oc23)c1	i	21µM*	2%	0%	-19%	3.7µM*
Clc1cccc(CNc2ccn3nc(-c4ccc(OCCN5CCOCC5)cc4)cc3n2)c1	?	?	?	.	16µM*	.
CCOc1cc2c(cc1O)CCC1C2CCC2(C)C(O)CCC12 (stereo not given)	?	?	?	?	?	1.2µM*
O=C1C(Cl)=C(N2CCCCCC2)C(=O)N1c1ccc(Cl)cc1	i	i	-3%	-7%	2%	-4%
Cc1ccsc1CN(Cc1ccco1)c1cnc(S(C)(=O)=O)nc1C(=O)Nc1ccc(Cl)cc1	i	i	.	.	.	.
CCOC(=O)c1ccc(CN(Cc2ccc(C)cc2)S(=O)(=O)c2cccc([N+](=O)[O-])c2)cc1	i	i	10%	-3%	6%	-21%
CC(C)CCN1C(=O)c2cccc3c(N)ccc(c23)C1=O	i	i	-30%	23µM*	-18%	15µM*
CN1CCN(C2=Cc3ccccc3Sc3cc(F)c(F)cc32)CC1	?	i	?	1%	?	-14%
C=CCn1c(SC(F)F)nc2scc(-c3ccco3)c2c1=O	i	i	?	20%	-7%	2.9µM*
Cc1ccc(NC(=O)CSc2nc3c(c(=O)[nH]2)CCC3)cc1Cl	i	i	.	.	.	.
CC1CCN(S(=O)(=O)c2ccc3c(c2)N(CC(=O)NCc2cccnc2)C(=O)CS3)CC1	i	i	8%	0%	1%	-48%
CCOC(=O)N1CCC(NC(=O)c2ccc3c(c2)N=C(C)c2ccccc2S3)CC1	i	i	-22%	-3%	-14%	-1%
COc1ccc(-c2c[n+]3c(n2-c2ccc(C)cc2)CCCCC3)cc1	1.8µM*	?	?	11%	?	-3%
CCOC(=O)CN1C(=O)C(Sc2n[nH]c(-c3cccc(C)c3)n2)CCc2ccccc21 (stereo not given)	i	21µM*	?	-1%	?	-3%
Cc1cccc(C)c1NC(=S)NC(=O)CCc1ccccc1	i	?	11µM*	3.3µM*	10µM*	?
Cc1ccc(NC(=S)N(CCN(C)C)Cc2cc3cc(C)ccc3[nH]c2=O)cc1	i	23µM*	-17%	-4%	-10%	8%
CCn1c(SCc2ccccc2Cl)nc2nc3c(cc2c1=O)CCCC3	?	i	-29%	?	-8%	18µM*
O=C(c1ccccn1)N1CCN(c2ccc(C(F)(F)F)cn2)CC1	i	16µM*	-4%	-7%	-16%	16%
O=C(COC(=O)CCS(=O)(=O)c1ccccc1)NNC(=O)c1ccc([N+](=O)[O-])cc1	i	i	-1%	.	1%	.
COc1cccc(NS(=O)(=O)c2ccc3c(c2)N(C)C(=O)CC(=O)N3C)c1	i	?	.	.	.	.
O=S(=O)(NC1c2cccc3cccc(c23)C1N1CCN(CCO)CC1)c1ccccc1 (stereo not given)	?	?	?	6%[9.22 µM]	-29%	23µM*
CCCCOC(=O)c1ccc(NC(=O)C(=O)CC(=O)c2ccc(OC)cc2)cc1	?	?	-21%	0%	-5%	15µM*
CCOC(=O)c1nn(-c2ccccc2)c2nc(-c3ccc(OC)cc3)c(C#N)c(=O)n12	?	23µM*	0%	-6%	7%	0%
O=C(O)C1C2C=CC(C2)C1C(=O)NCCC1=CCCCC1 (stereo not given)	i	i	7%	-3%	13%	?
SMILES	KB-3-1 tox	KB-V1 cytotox	HT1080 IDH1KD tx	SW480 rerep	HT1080NT lethal	MCF10A rereplic
Cc1ccnc(NC(=O)CNC(=O)Cc2cccc3ccccc23)c1	i	i	-3%	52%	2%	-10%
CCc1sc2nc(SCC(=O)Nc3cc(C)on3)n(-c3cccc(OC)c3)c(=O)c2c1C	i	1.6µM*	-23%	15%	-24%	?
O=c1c2ccccc2nc(/C=C/c2ccc([N+](=O)[O-])cc2)n1CCCO	?	21µM*	-11%	3%	1%	15%
CN(Cc1ccc(F)cc1)Cc1nc(-c2cnccn2)no1	i	i	13%	13µM*	20%	-4%
COc1cccc(OC)c1C(=O)N1CCN(Cc2ccccc2C(F)(F)F)CC1	i	i	-12%	1%	-17%	0%
Cc1c(C(=O)Nc2cccc(Cl)c2)oc2ccc(S(=O)(=O)N3CCCCCC3)cc12	i	i	.	.	.	.
Cc1ccc(Nc2nnc(-c3ccc(C)c(S(=O)(=O)N4CCN(C)CC4)c3)c3ccccc23)c(C)c1	i	i	.	.	.	.
C[C@]12CC[C@@H]3c4ccc(O)cc4CC[C@H]3[C@@H]1CC[C@@H]2OC(=O)CCC1CCCC1	i	i	0%	-3%	19%	-11%
CCOc1ccc(S(=O)(=O)N2CCOCC2)cc1NC(=O)CCN1C(=O)NC2(CCCC2)C1=O	i	i	1%	.	9%	.
CCn1cc(C(=O)N2CCN(c3cccc(Cl)c3)CC2)c(=O)c2cc(S(=O)(=O)N3CCOCC3)ccc21	i	i	.	.	.	.
CC(=O)/C=C/c1ccc2c(c1)S(=O)(=O)N(C1CCCC1)[C@H]2CC(C)=O	?	18µM*	.	.	.	.
COc1ccccc1NC(=S)NC(NC(=O)CC(C)C)C(Cl)(Cl)Cl (stereo not given)	i	i	8%	-33%	4%	7%
Cc1ccc(-c2nc(C=Nc3ccc(O)cc3)c(O)o2)cc1	i	?	?	5.8µM*	?	15µM*
O=C(CN1CCN(S(=O)(=O)c2ccc(F)cc2)CC1)Nc1ccc(Cl)c(C(F)(F)F)c1	?	16µM*	-13%[9.24 µM]	?	?	?
C=CCn1c(=NC(=O)c2cc(-c3cccs3)nc3ccccc23)sc2cc(S(N)(=O)=O)ccc21	i	i	2%	21µM*	-20%	?
N#Cc1nc(-c2ccc(OCc3ccccc3)cc2)oc1NCc1ccco1	i	i	-12%	-2%	-3%	?
CCC(=O)Nc1cc(-c2nn(C)c(=O)c3ccccc23)ccc1N1CCOCC1	i	i	13%	-5%	1%	12%
Oc1cccc(/C=N/NC(=S)Nc2cccnc2)c1O	10µM*	i	?	?	?	?
